Screens deposited in PubChem by National Center for Advancing Translational Sciences (NCATS).
Sampled rows, rich in hits. Any-hit rate of the full collection: about 15%.
DT40 TDP1 no CPT: qHTS for Inhibitors of human tyrosyl-DNA phosphodiesterase 1 (TDP1): qHTS in cells in absence of CPT; DT40 Tdp1-/- hTDP1 cells, no CPT, ATP luminescence, 48 h; Potency, µM (top dose mostly 46.2 µM), inactives show at the highest dose activity change, negative = growth inhibition, actives largely listed as inhibitors; 15% of 420,000 active; further: nearly all actives have a fitted effect of over 55% in size
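Stably hTDP1-transfected Tdp1-null chicken DT40 cells were treated with library compounds minus camptothecin and grown for at least 48 hr at 37 °C, after which cellular ATP was quantified by luminescence.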
RORg inh: ROR gamma (mouse) transcription inhibition; Drosophila S2 Gal4-RORgamma UAS-luciferase reporter, 20 h; 5.4% of 310,000 active; P51450; Potency, µM (top dose mostly 53.6 µM), for inactives: at the highest dose activity change, negative = inhibition, usual class: inhibitors; AID 2551; further: nearly all actives have a fitted effect of over 60% in size
Target sequence (P51450 whole entry, looked up, the tested form may be a part): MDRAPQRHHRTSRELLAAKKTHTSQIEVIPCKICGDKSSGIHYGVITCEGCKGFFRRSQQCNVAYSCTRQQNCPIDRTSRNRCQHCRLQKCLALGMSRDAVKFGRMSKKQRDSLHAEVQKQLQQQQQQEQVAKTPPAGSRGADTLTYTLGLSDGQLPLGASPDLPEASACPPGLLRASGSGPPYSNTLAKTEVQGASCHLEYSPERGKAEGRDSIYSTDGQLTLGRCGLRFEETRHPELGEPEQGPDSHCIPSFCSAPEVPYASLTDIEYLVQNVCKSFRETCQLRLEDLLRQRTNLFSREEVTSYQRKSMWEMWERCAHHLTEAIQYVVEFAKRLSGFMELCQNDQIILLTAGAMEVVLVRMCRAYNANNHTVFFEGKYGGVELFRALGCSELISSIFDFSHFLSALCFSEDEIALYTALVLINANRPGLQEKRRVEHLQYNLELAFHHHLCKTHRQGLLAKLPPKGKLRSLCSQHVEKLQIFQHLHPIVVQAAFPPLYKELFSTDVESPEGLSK
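In this cell-based reporter format, copper sulfate (700 uM final) drives Gal4–ROR gamma fusion expression from a metallothionein promoter in Drosophila Schneider cells; compounds preincubated 1 hr, reporter read after 20 hr at ambient temperature.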
12-LOX inh: inhibitors of human 12S-lipoxygenase ALOX12; AID 1671190; Potency, µM (titrated, usually from 108 µM), for inactives: at the top dose activity change, negative = inhibition, hits mostly inhibitors; 1.1% of 580,000 active; purified 12hLO, xylenol orange hydroperoxide absorbance
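Hydroperoxide product was detected by ferrous iron/xylenol orange as the 573 to 405 nm absorbance ratio. Arachidonic acid at 40 uM (final) was turned over for 30 min at room temperature by 150 nM human 12hLO, pH 7.0 Hepes buffer, after 15 min compound preincubation.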
DT40 TDP1 CPT: growth inhibition of DT40 Tdp1-/-;hTDP1 cells with camptothecin (screen for TDP1 inhibitors). chicken DT40 Tdp1-/-;hTDP1 cells + 20 nM CPT, ATP luminescence, 48 h. Potency, µM (top dose mostly 46.2 µM), for the others: at the highest dose activity change, negative = growth inhibition, usual class: inhibitors. 12% of 420,000 active; further: nearly all actives have a fitted effect of over 55% in size
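Chicken DT40 Tdp1-/- cells stably complemented with human TDP1 were seeded at 400 cells/well in medium containing 20 nM camptothecin, exposed to pin-transferred compounds, and grown at 37 °C for at least 48 hr. Viability was read as ATP luminescence.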
ELG1 repair inh: inhibitors of ELG1-dependent DNA repair in HEK293T cells | HEK293T ELG1-luciferase reporter, luminescence, 16 h; DNA damage induced by 5-fluorouridine | Potency, µM (highest dose often 46.1 µM), for inactives: top-dose activity change, negative = inhibition, most hits filed as inhibitors | 2.3% of 330,000 active | AID 504467; further: nearly all actives have a fitted effect of over 55% in size
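Quantitative HTS, concentration-response format. 2,000 cells/well co-treated with 5-fluorouridine and compound, 16 hr in 5% CO2 at 37 °C; ONE-Glo luminescence read after 30 min.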
Gal4-VP16 FLuc: inhibits Gal4-VP16 luciferase reporter, ROR gamma counter-screen; Drosophila S2 Gal4-VP16 UAS-luciferase, luminescence, 20 h; Potency, µM (doses to about 53.6 µM), for the others: top-dose activity, negative = inhibition, hits mostly inhibitors; 3.5% of 310,000 active; AID 2546;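 further: Gal4-VP16 expression switched on by copper sulfate through the metallothionein promoter; nearly all actives have a fitted effect of over 50% in size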
Starred values were filed as active, the others as inactive; ! = a repeat was not active; [ ] = another dose, or the depositor's remark. The call rests on the fitted dose curve; in most records, active means well fitted curve in the direction sought with a large enough effect; inconclusive means small, poorly fitted or top-dose-only effect, or another doubt; inactive means no such curve, though single readings can be large; an effect the other way counts as inactive or inconclusive. On the % scale 0 is the no-effect control and ±100 the full control effect; potency means the concentration at half of the fitted maximal effect.

For COC(=O)CSc1n[nH]c(-c2ccncc2)n1 the results were DT40 TDP1 no CPT -11.0%, RORg inh -5.7%[0.365 µM], 12-LOX inh -21.2%, DT40 TDP1 CPT -16.9% and ELG1 repair inh 11.5%.
For Cc1cccc2nc(CSc3nc4[nH]ncc4c(=O)n3-c3ccccc3Cl)cc(=O)n12 the results were DT40 TDP1 no CPT 20.6µM*, RORg inh 26.0%, 12-LOX inh -18.6%, DT40 TDP1 CPT 14.6µM*, ELG1 repair inh -20.1% and Gal4-VP16 FLuc 1.0%.
For CN(C)CCCN(Cc1cccs1)C(=S)NCc1ccccc1 the results were 12-LOX inh 37.2%.
COCCNC(=O)CCc1ncc(-c2ccc(Cl)cc2Cl)o1 was read as 12-LOX inh 65.1%.
`c1ccc(CCSc2ncnc3nc[nH]c23)cc1` gave DT40 TDP1 no CPT 8.2µM*, RORg inh inconclusive, 12-LOX inh -1.1%, DT40 TDP1 CPT 16.4µM*, ELG1 repair inh 13.8% and Gal4-VP16 FLuc inconclusive.
Screening COc1ccc2c(c1)CC/C2=N\OC(=O)c1ccccc1C returned DT40 TDP1 no CPT -16.9%, RORg inh 3.98µM*, 12-LOX inh -2.6%, DT40 TDP1 CPT -18.5%, ELG1 repair inh inconclusive and Gal4-VP16 FLuc inconclusive.
Screening COc1ccc(C(=O)NC2CCCc3c2cnn3-c2cccc(C)c2C)o1 (centres undefined) returned DT40 TDP1 no CPT 23.1µM*, RORg inh inconclusive, 12-LOX inh 1.5%, DT40 TDP1 CPT 20.6µM*, ELG1 repair inh 0.0% and Gal4-VP16 FLuc inconclusive.
`CC(C)N1CCN(C2CCOC3(CCN(S(=O)(=O)c4ccccc4)CC3)C2)CC1` (centres undefined) gave 12-LOX inh 35.3%.
Cc1cccc(C)c1N1CCN(c2ccc3nnc(C(F)(F)F)n3n2)CC1 was read as DT40 TDP1 no CPT 20.6µM*, RORg inh -16.1%, 12-LOX inh inconclusive, DT40 TDP1 CPT 20.6µM*, ELG1 repair inh inconclusive and Gal4-VP16 FLuc 7.0%.
O=C(Nc1nnc(-c2cccs2)s1)C1CC1 was read as DT40 TDP1 no CPT -0.7%, RORg inh inconclusive, 12-LOX inh 0.7%, DT40 TDP1 CPT 17.8%, ELG1 repair inh inconclusive and Gal4-VP16 FLuc 10.3%.
For Cc1ccc(NS(=O)(=O)c2ccc3c(c2)NC(=O)CCS3)c(Br)c1 the results were DT40 TDP1 no CPT -18.1%, RORg inh 12.9%, 12-LOX inh inconclusive, DT40 TDP1 CPT inconclusive, ELG1 repair inh -2.0% and Gal4-VP16 FLuc -10.4%.
`O=C(O)c1sc2cc(C(F)(F)F)cnc2c1-c1cccs1` gave DT40 TDP1 no CPT 5.0%, RORg inh 0.8%, 12-LOX inh -45.4%, DT40 TDP1 CPT 0.7%, ELG1 repair inh -2.5% and Gal4-VP16 FLuc 1.4%.
Screening Cc1csc(NC(C)c2nc3cc(C(F)(F)F)ccc3n2CCOCCO)n1 (centres undefined) returned DT40 TDP1 no CPT -22.6%, 12-LOX inh 9.7% and DT40 TDP1 CPT inconclusive.
`OC(c1ccc(OCc2ccccc2)cc1)c1nnc(-c2ccccc2)o1` (centres undefined) gave DT40 TDP1 no CPT 16.4µM*, RORg inh -25.1%, 12-LOX inh 0.0%, DT40 TDP1 CPT 20.6µM*, ELG1 repair inh -5.2% and Gal4-VP16 FLuc inconclusive.
`CN(C)c1ccc(C(I)C(I)c2ccnc3ccccc23)cc1` (centres undefined) gave DT40 TDP1 no CPT 10µM* and DT40 TDP1 CPT 11.2µM*.
`Cc1ccc(N2CCN(C(=O)c3nn(C)c4c3CS(=O)(=O)c3ccccc3-4)CC2C)cc1` (centres undefined) gave DT40 TDP1 no CPT inconclusive, RORg inh -0.8%, 12-LOX inh -20.8%, DT40 TDP1 CPT 20.6µM*!, ELG1 repair inh -6.7% and Gal4-VP16 FLuc 0.4%.
`CC1=C(C(=O)Nc2ccc(C)cc2C)C(c2ccccc2F)n2nc(SCC(=O)c3ccc(C)cc3)nc2N1` (centres undefined) gave DT40 TDP1 no CPT 14.6µM*, 12-LOX inh -21.2% and DT40 TDP1 CPT 18.4µM*.
For C[C@]12CCC(=O)C=C1CC[C@@H]1[C@@H]2CC[C@@]2(C)[C@H]1CC[C@@]21CCC(=O)O1 the results were DT40 TDP1 no CPT 9.2µM*, RORg inh 12.6%, 12-LOX inh inconclusive, DT40 TDP1 CPT inconclusive, ELG1 repair inh -13.5% and Gal4-VP16 FLuc -10.7%.
Screening Cc1sc2nc(C3CC3)nc(SCC(=O)N3CCc4ccccc4C3)c2c1C returned DT40 TDP1 no CPT 20.6µM*, RORg inh -2.4%, 12-LOX inh 0.5%, DT40 TDP1 CPT inconclusive, ELG1 repair inh inconclusive and Gal4-VP16 FLuc 4.9%.
COc1ccc2c(c1)c(C(C)=O)c(C)n2-c1ccccc1 was read as DT40 TDP1 no CPT -20.4%, RORg inh -12.8%, 12-LOX inh 11.3%, DT40 TDP1 CPT -23.1%, ELG1 repair inh inconclusive and Gal4-VP16 FLuc 6.9%.
Screening O=C(c1cccs1)N1CCC(N2C(=O)C(O)C23CCCCC3)CC1 (centres undefined) returned 12-LOX inh 51.1%.
Cc1ccc(Cn2cccc2/C=N/NC(=S)Nc2ccc(C)cc2)cc1 was read as DT40 TDP1 no CPT 6.51µM*, RORg inh 0.398µM*, 12-LOX inh 44.7µM*, DT40 TDP1 CPT 4.61µM*, ELG1 repair inh -13.3% and Gal4-VP16 FLuc 3.98µM*.
Screening CCCCN(C)C(=O)Cn1c(C2CC(=O)N(c3cccc(OC)c3)C2)nc2ccccc21 (centres undefined) returned 12-LOX inh -5.6%.
Cc1ccc(C23CC4CC(CC(C(=O)O)(C4)C2)C3)cc1C was read as 12-LOX inh -33.4%.
`Cc1cccc(CCN(Cc2cc3cccc(C)c3[nH]c2=O)C(=O)N2CCOCC2)c1` gave DT40 TDP1 no CPT -24.8%, RORg inh 32.3%, 12-LOX inh 0.0%, DT40 TDP1 CPT inconclusive, ELG1 repair inh inconclusive and Gal4-VP16 FLuc 3.7%.
For Cc1cc(Cl)cc(Cl)c1CNCC1(O)CCCNC1 (centres undefined) the results were 12-LOX inh 55.5%.
For CCN1/C(=C/c2ccc3cc(C)ccc3[n+]2CC)Sc2ccc3sccc3c21 the results were DT40 TDP1 no CPT 0.581µM* and DT40 TDP1 CPT 0.92µM*.
`CC(C)(C)CC(=O)NC(=S)N1CCCCCC1` gave DT40 TDP1 no CPT -5.5%, RORg inh 7.94µM*, 12-LOX inh 7.6%, DT40 TDP1 CPT 5.3%, ELG1 repair inh -7.6% and Gal4-VP16 FLuc inconclusive.
COC(CNC(=O)c1cnn2c(C)c(Cc3ccccc3)c(C)nc12)OC was read as DT40 TDP1 no CPT 16.4µM*, RORg inh 26.0%, 12-LOX inh 44.9%, DT40 TDP1 CPT inconclusive, ELG1 repair inh inconclusive and Gal4-VP16 FLuc 2.3%.
